Measurements as given in the supplement of paper PMC8728848.
Many of the other results were omitted from the sample, so the strongest signals are more common in it than they were.

Legend:
Test in all cases: glycan array binding signal (z-score within array); higher = stronger binding
Settings in all cases: glycan notation: IUPAC condensed, linker removed
[1] = biological target: Fuc(a1-2)Gal(b1-3)[Fuc(a1-4)]GlcNAc(b1-3)[Fuc(a1-3)[Gal(b1-4)]GlcNAc(b1-6)]Gal(b1-4)Glc
Procedure, shortened: (§1)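 Glycan array binding is given as a within-array Z-score, which can be read as non-binding when negative. The arrays, 3228 of them, came from the Consortium for Functional Glycomics database and were retained only where the protein sequence was available. Z-scores were averaged across arrays of the same protein sequence at different concentrations or buffers and across linkers.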

Fuc(a1-2)Gal(b1-4)Glc6S = biological target: Fuc(a1-2)Gal(b1-4)Glc6S
Procedure, shortened: as §1

[2] = biological target: Fuc(a1-2)Gal(b1-4)GlcNAc(b1-3)[Fuc(a1-3)[Gal(b1-4)]GlcNAc(b1-6)]Gal(b1-4)Glc
Procedure, shortened: as §1

[3] = biological target: Fuc(a1-2)Gal6S(b1-3)GlcNAc6S
Procedure, shortened: as §1

Fuc(a1-2)Gal6S(b1-4)Glc = biological target: Fuc(a1-2)Gal6S(b1-4)Glc
Procedure, shortened: as §1

[4] = biological target: Fuc(a1-2)[Gal(a1-3)]Gal(b1-3)GlcNAc(b1-3)GalNAc
Procedure, shortened: as §1

[5] = biological target: Fuc(a1-2)[Gal(a1-3)]Gal(b1-4)GlcNAc(b1-3)GalNAc
Procedure, shortened: as §1

[6] = biological target: Fuc(a1-2)[Gal(a1-3)]Gal(b1-4)GlcNAc(b1-3)[Fuc(a1-2)[Gal(a1-3)]Gal(b1-4)GlcNAc(b1-6)]GalNAc
Procedure, shortened: as §1

[7] = biological target: Fuc(a1-2)[GalNAc(a1-3)]Gal(b1-4)Glc
Procedure, shortened: as §1

[8] = biological target: Fuc(a1-3)[Gal(b1-4)]Glc6S
Procedure, shortened: as §1

[9] = biological target: Fuc(a1-3)[Gal(b1-4)]GlcNAc(b1-3)GalNAc
Procedure, shortened: as §1

[10] = biological target: Fuc(a1-3)[Gal3S(b1-4)]Glc
Procedure, shortened: as §1

Fuc(a1-4)GlcNAc = biological target: Fuc(a1-4)GlcNAc
Procedure, shortened: as §1

[11] = biological target: Gal(a1-3)Gal(b1-4)GlcNAc(b1-6)GalNAc
Procedure, shortened: as §1

[12] = biological target: Gal(b1-3)GlcNAc(b1-2)Man(a1-3)[GlcNAc(b1-4)][Gal(b1-3)GlcNAc(b1-2)Man(a1-6)]Man(b1-4)GlcNAc(b1-4)GlcNAc
Procedure, shortened: as §1

[13] = biological target: Gal(b1-3)GlcNAc(b1-3)Gal(b1-4)[Fuc(a1-3)]GlcNAc(b1-6)[Gal(b1-3)GlcNAc(b1-3)]Gal(b1-4)Glc
Procedure, shortened: as §1

[14] = biological target: Gal(b1-3)GlcNAc(b1-6)GalNAc
Procedure, shortened: as §1

[15] = biological target: Gal(b1-3)[Fuc(a1-4)]GlcNAc(b1-2)Man
Procedure, shortened: as §1

Gal(b1-4)GlcNAc(b1-2)Man = biological target: Gal(b1-4)GlcNAc(b1-2)Man
Procedure, shortened: as §1

[16] = biological target: Gal(b1-4)GlcNAc(b1-2)Man(a1-3)[Gal(b1-4)GlcNAc(b1-2)Man(a1-6)]Man(b1-4)GlcNAc(b1-4)GlcNAc
Procedure, shortened: as §1

[17] = biological target: Gal(b1-4)GlcNAc(b1-2)Man(a1-3)[Gal(b1-4)GlcNAc(b1-2)Man(a1-6)][GlcNAc(b1-4)]Man(b1-4)GlcNAc(b1-4)[Fuc(a1-6)]GlcNAc
Procedure, shortened: as §1

[18] = biological target: Gal(b1-4)GlcNAc(b1-2)Man(a1-3)[GlcNAc(b1-4)][Gal(b1-4)GlcNAc(b1-2)Man(a1-6)]Man(b1-4)GlcNAc(b1-4)GlcNAc
Procedure, shortened: as §1

[19] = biological target: Gal(b1-4)GlcNAc(b1-2)[Gal(b1-4)GlcNAc(b1-4)]Man(a1-3)[GlcNAc(b1-4)][Gal(b1-4)GlcNAc(b1-2)[Gal(b1-4)GlcNAc(b1-6)]Man(a1-6)]Man(b1-4)GlcNAc(b1-4)GlcNAc
Procedure, shortened: as §1

[20] = biological target: Gal(b1-4)GlcNAc(b1-2)[Gal(b1-4)GlcNAc(b1-6)]Man(a1-6)[GlcNAc(b1-4)][Gal(b1-4)GlcNAc(b1-2)[Gal(b1-4)GlcNAc(b1-4)]Man(a1-3)]Man(b1-4)GlcNAc(b1-4)[Fuc(a1-6)]GlcNAc
Procedure, shortened: as §1

[21] = biological target: Gal(b1-4)GlcNAc(b1-3)Gal(b1-4)GlcNAc(b1-3)Gal(b1-4)GlcNAc(b1-2)[Gal(b1-4)GlcNAc(b1-3)Gal(b1-4)GlcNAc(b1-3)Gal(b1-4)GlcNAc(b1-6)]Man(a1-6)[Gal(b1-4)GlcNAc(b1-3)Gal(b1-4)GlcNAc(b1-3)Gal(b1-4)GlcNAc(b1-2)Man(a1-3)]Man(b1-4)GlcNAc(b1-4)[Fuc(a1-6)]GlcNAc
Procedure, shortened: as §1

[22] = biological target: Gal(b1-4)GlcNAc(b1-3)Gal(b1-4)GlcNAc(b1-6)[Gal(b1-3)]GalNAc
Procedure, shortened: as §1

[23] = biological target: Gal(b1-4)GlcNAc(b1-3)[Fuc(a1-3)GlcNAc(b1-6)]Gal(b1-4)Glc
Procedure, shortened: as §1

B1: HBHA-Rv (Mycobacterium tuberculosum), P0A5P6 (protein)
chain: MAENSNIDDIKAPLLAALGAADLALATVNELITNLRERAEETRTDTRSRVEESRARLTKLQEDLPEQLTELREKFTAEELRKAAEGYLEAATSRYNELVERGEAALERLRSQQSFEEVSARAEGYVDQAVELTQEALGTVASQTRAVGERAAKLVGIELPKKAAPAKKAAPAKKAAPAKKAAAKKAPAKKAAAKKVTQK
- glycan array binding signal (z-score) [1]: -0.277
- glycan array binding signal (z-score) (Fuc(a1-2)Gal(b1-4)Glc6S): -0.121
- glycan array binding signal (z-score) [2]: -0.392
- glycan array binding signal (z-score) [3]: 4.34
- glycan array binding signal (z-score) (Fuc(a1-2)Gal6S(b1-4)Glc): 0.069
- glycan array binding signal (z-score) [4]: -0.259
- glycan array binding signal (z-score) [5]: -0.204
- glycan array binding signal (z-score) [6]: 2.82
- glycan array binding signal (z-score) [7]: 0.064
- glycan array binding signal (z-score) [8]: -0.398
- glycan array binding signal (z-score) [9]: -0.275
- glycan array binding signal (z-score) [10]: -0.017
- glycan array binding signal (z-score) (Fuc(a1-4)GlcNAc): 20
- glycan array binding signal (z-score) [11]: 0.154
- glycan array binding signal (z-score) [12]: 0.595
- glycan array binding signal (z-score) [13]: -0.453
- glycan array binding signal (z-score) [14]: -0.248
- glycan array binding signal (z-score) [15]: 1.28
- glycan array binding signal (z-score) (Gal(b1-4)GlcNAc(b1-2)Man): 1.37
- glycan array binding signal (z-score) [16]: 0.061
- glycan array binding signal (z-score) [17]: -0.352
- glycan array binding signal (z-score) [18]: -0.309
- glycan array binding signal (z-score) [19]: -0.455
- glycan array binding signal (z-score) [20]: -0.428
- glycan array binding signal (z-score) [21]: -0.41
- glycan array binding signal (z-score) [22]: -0.399
- glycan array binding signal (z-score) [23]: -0.398
